PubChem BioAssay AID1159580 (chemical genetic matrix, 2015)
About 2,000 (36%) of roughly 5,500 compounds were called active. About 18% were inconclusive and are not listed. Cut-off read from the data, not from the text of the source: active = normalized growth mostly below about 0.91 (no sharp cut-off); inconclusive = no clear call, values can overlap the other calls; inactive = mostly above about 0.92. This is one part of the list.

Assay: chemical genetic growth profiling, strain panel (AID 1159580);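 note: tested at 20 µM; growth read once vehicle control cultures reached saturation at 30 °C; 1 = growth at the plate median or of vehicle wells; lower values mean less growth of the strain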
Conditions: S. cerevisiae deletion strains, growth OD

Measured: normalized growth

C/C(=N/NC(N)=S)c1ccc(Oc2c(Cl)cncc2Cl)cc1
inactive: locus YAR019C, strain CDC15, active compounds read low 0.997 | locus YBL105C, strain PKC1, active compounds read low 0.993 | locus YBR135W, strain CKS1, active compounds read low 0.983 | locus YBR136W, strain MEC1, active compounds read low 0.986 | locus YBR160W, strain CDC28, active compounds read low 0.989 | locus YDL017W, strain CDC7, active compounds read low 0.987 | locus YDL028C, strain MPS1, active compounds read low 0.992 | locus YDL101C, strain DUN1, active compounds read low 0.988 | locus YDL108W, strain KIN28, active compounds read low 0.987 | locus YDL132W, strain cdc53, active compounds read low 0.994 | locus YDL214C, strain PRR2, active compounds read low 1.01 | locus YDR052C, strain DBF4, active compounds read low 0.989 | locus YDR054C, strain cdc34, active compounds read low 0.978 | locus YDR226W, strain ADK1, active compounds read low 0.988 | locus YDR477W, strain SNF1, active compounds read low 0.999 | locus YER123W, strain YCK3, active compounds read low 0.989 | locus YER133W, strain GLC7, active compounds read low 0.969 | locus YFL009W, strain cdc4, active compounds read low 0.983 | locus YFL029C, strain CAK1, active compounds read low 1 | locus YFR003C, strain YPI1, active compounds read low 0.991 | locus YFR019W, strain FAB1, active compounds read low 0.99 | locus YFR028C, strain CDC14, active compounds read low 0.993 | locus YGR040W, strain KSS1, active compounds read low 0.989 | locus YGR052W, strain FMP48, active compounds read low 1.06 | locus YGR092W, strain DBF2, active compounds read low 0.97 | locus YHR030C, strain SLT2, active compounds read low 1.05 | locus YHR079C, strain IRE1, active compounds read low 0.932 | locus YHR082C, strain KSP1, active compounds read low 1.24 | locus YHR205W, strain SCH9, active compounds read low 1.07 | locus YIL147C, strain SLN1, active compounds read low 0.984 | locus YJL095W, strain BCK1, active compounds read low 0.944 | locus YJL128C, strain PBS2, active compounds read low 1.02 | locus YJL157C, strain FAR1, active compounds read low 0.993 | locus YJR016C, strain ILV3, active compounds read low 0.995 | locus YJR066W, strain TOR1 (second series), active compounds read low 0.953 | locus YJR066W, strain TOR1, active compounds read low 1.2 | locus YKL048C, strain ELM1, active compounds read low 1.03 | locus YKL067W, strain YNK1, active compounds read low 1.02 | locus YKL101W, strain HSL1, active compounds read low 1.03 | locus YKL193C, strain SDS22, active compounds read low 0.991 | locus YKL203C, strain TOR2, active compounds read low 1.06 | locus YLR113W, strain HOG1, active compounds read low 1.01 | locus YLR133W, strain CKI1, active compounds read low 1.01 | locus YLR403W, strain SFP1, active compounds read low 0.97 | locus YML070W, strain DAK1, active compounds read low 1.01 | locus YMR001C, strain CDC5, active compounds read low 0.989 | locus YMR205C, strain PFK2 (second series), active compounds read low 1.03 | locus YMR277W, strain FCP1, active compounds read low 0.997 | locus YNL006W, strain LST8, active compounds read low 0.993 | locus YNL020C, strain ARK1, active compounds read low 1.01 | locus YNL161W, strain CBK1, active compounds read low 1 | locus YNL183C, strain NPR1, active compounds read low 0.996 | locus YNL207W, strain RIO2, active compounds read low 0.995 | locus YNL222W, strain SSU72, active compounds read low 0.998 | locus YNL307C, strain MCK1 (second series), active compounds read low 1 | locus YOL078W, strain AVO1, active compounds read low 0.998 | locus YOL136C, strain PFK27, active compounds read low 1.02 | locus YOR061W, strain CKA2, active compounds read low 0.994 | locus YOR119C, strain RIO1, active compounds read low 1.02 | locus YOR231W, strain MKK1, active compounds read low 0.973 | locus YOR329C, strain SCD5, active compounds read low 0.991 | locus YPL031C, strain PHO85, active compounds read low 0.983 | locus YPL153C, strain RAD53, active compounds read low 0.953 | locus YPL204W, strain HRR25, active compounds read low 0.972 | locus YPL209C, strain IPL1, active compounds read low 0.998 | locus YPL256C, strain CLN2, active compounds read low 0.99 | locus YPR025C, strain CCL1, active compounds read low 0.988 | locus YPR106W, strain ISR1, active compounds read low 1 | locus YPR111W, strain DBF20, active compounds read low 1.02 | strain NNK1, active compounds read low 1.03 | strain TSCII, active compounds read low 0.994
